Laboratory results published in PubChem BioAssay AID587 (National Center for Advancing Translational Sciences (NCATS), 2007).
Among all 59,000 compounds or so, about 35 (0.06%) were called active. Inconclusive results (about 19%) are left out. Cut-off read from the data, not from the text of the source: active = max dye-equivalent concentration above about 10 nM; inconclusive = between about 1.1 nM and that limit; inactive = weaker than that. This excerpt belongs to a sample that is enriched for actives.

assay: qHTS Assay for Spectroscopic Profiling in Texas Red Spectral Region; details: Compound fluorescence, Texas Red channel, 547/618 nm; active compounds read high
Excerpt: NIH Molecular Libraries Screening Centers Network [MLSCN] NIH Chemical Genomics Center [NCGC] […] Occasionally, the artifactual effect may originate from the compound#s own spectral or other biophysical properties which generally tend to track its assay concentration. Pre-screening/profiling the library with respect to the compounds# spectral properties should help one exclude false positives early on. While the most informative fluorescent profiling data set is obtained by performing a full excitation and emission scan of each well by using a monochromator-based plate reader, such an approach is practical only on a very limited scale as scanning each well requires long time. An alternative approach, applied here, is to perform plate reader scans using selected excitation and emission wavelength pairs to generate a multidimensional relational database that correlates compound concentration and the respective relative fluorescence intensity at a given wavelength set. A standard curve of Texas Red (TR) present on each plate as six-point concentration series, was used to compute a normalized fluorescence response, termed dye-equivalent concentration, for each compound at each concentration.
NCGC Assay Protocol Summary: Buffer: 100 mM Tris buffer, pH 8.0 Dye standard plate: The wells in columns 1 through 4 of a Kalypsys polypropylene 1536-well compound plate were filled with standard solutions of fluorophore corresponding to the spectral region of interest. Solutions of TR were placed in the following wells: U1, V1: 3 mM, U2, V2: 300 uM, U3, V3: 30 uM, U4, V4: zero (DMSO), W1, X1: 3 uM, W2, X2: 900 nM, W3, X3: 300 nM, W4, X4: zero (DMSO). Assay Steps: Six uL of buffer were dispensed to 1536-well Greiner black plates. Compounds and dye standards (23 nL) were transferred via Kalypsys PinTool. The plates were incubated for 15 min at room temperature, and then read on ViewLux (Perkin-Elmer) High-throughput CCD imager using 547 nm and 618 nm excitation and emission filter set. Keywords: NIH Roadmap, MLSCN, MLI, MLSMR, qHTS, NCGC, Texas Red, Fluorescent Profiling.

Max dye-equivalent concentration, inactive:
CCOCCOC(=O)C1=C(C)N(C)C(=O)NC1c1ccccc1F (stereo not given), COC(=O)N1CCC2(CCCN(c3ccncc3)C2)CC1, Nc1nonc1-c1nc2ccccc2n1CCC(=O)O, CCNc1ncc2ncc(=O)n(CCc3ccccc3)c2n1, COc1ccc(CCn2c(-c3ccco3)nc3nc4ccccc4nc32)cc1OC, N#Cc1ccc(OCCN2C(=O)NC3(CCSC3)C2=O)cc1 (stereo not given), O=C(NCc1ccco1)c1cnn2c(C(F)(F)F)cc(-c3ccco3)nc12, CN/C(=C\[N+](=O)[O-])NCCSCc1csc(CN(C)C)n1, CCOC(=O)c1cnc2sccn2c1=O, CCOCCN(C=O)c1cccc(OC)c1, Cc1nc2cnc(Nc3ccccc3)nc2n(Cc2ccc(F)cc2)c1=O, COCCn1c(=O)c(-c2cccc(F)c2)nc2cncnc21, COC(=O)c1ccccc1NC(=O)CSc1ccccn1, O=C(O)COc1c(Cl)cc(Cl)c2cccnc12, CC(C)c1nc2oc3c(N4CCN(C)CC4)ncnc3c2c2c1CCC2, O=C1NC(=O)[C@@](Cc2ccccc2)(c2cccnc2)N1, Cn1c(=S)c2[nH]c(SCCCc3ccccc3)nc2n(C)c1=O, Cn1c(=O)c(-c2ccccc2)nc2cnc(N3CCNCC3)nc21, CN(c1ccc(C(=O)NCCC2=CCCCC2)cc1)S(C)(=O)=O, O=C(NCC1CCCO1)C(C(=O)c1ccccc1)n1cc(Cl)ccc1=O (stereo not given), CC(C)c1nc(N2CCOCC2)c(C#N)c2c1COC(C)(C)C2, CCOC(=O)c1[nH]c2ccc(C)cc2c1N=C(C)N(C)C, Cc1cc(C)nc(SCc2nnc(SCC(=O)Nc3ncc(C)s3)n2Cc2ccco2)n1, Cc1cc(C)c(C#N)c(SCc2ccccc2C(=O)O)n1, CC1Cn2c(nnc2-c2cccs2)S1 (stereo not given), CCN(CC(=O)NC(C)C)C(=O)CCNC(=O)c1ccc(Cl)cc1, CCOC(=O)C1CCCCN1Cc1ccc(OC)c(OC)c1OC (stereo not given), CCc1cccc(C)c1NC(=O)CSc1nnc(-c2ccco2)n1N, N#Cc1cccc(-c2nc3cnc(N4CCNCC4)nc3n(C3CC3)c2=O)c1, COc1ccc(-c2nc3cnc(N(C)C)nc3n(Cc3cccs3)c2=O)cc1, C=C(C)CSc1nc(N)c2c3c(sc2n1)CCC3, O=C(c1cnccn1)N1CCC[C@@]2(CCN(Cc3ccncc3)C2)C1, COc1ncc2nc(-c3ccc(Cl)cc3)c(=O)n(-c3ccccc3)c2n1, CS(=O)(=O)NCc1ccc(C(=O)NCc2ccccc2)cc1, CC(C)(C)n1nc2c(c1NC(=O)c1ccc(S(=O)(=O)N3CCCC3)cc1)CS(=O)C2 (stereo not given), COc1ccccc1CNC(=O)CCCNS(=O)(=O)c1cccc2nsnc12, CCc1ccccc1NC(=O)CSc1nnc([C@@H](NC(=O)OC(C)(C)C)C(C)C)o1, O=c1c(-c2ccc(F)cc2)nc2cnc(N3CCNCC3)nc2n1Cc1cccs1, CCOC(=O)CCc1c(C)c(C#N)c2[nH]c3ccccc3n2c1=O, O=C(Cn1ccc(=O)[nH]c1=O)Nc1ccc(C(=O)O)c(O)c1, Cc1noc(C)c1-c1nc(Nc2ccccc2)c2ccccc2n1, Cc1cc(NC(=O)Cn2nc(C(F)(F)F)c3c2CCCC3)no1, Cc1cc(C)n(-c2ccc(Cl)c(C(=O)O)n2)n1, Cc1cccc2cc(CN(Cc3nnnn3Cc3ccccc3)C3CCCC3)c(=O)[nH]c12, CC1Cc2cc(/C(O)=C3\C(=O)C(=O)N(CCN4CCOCC4)C3c3ccccc3F)ccc2O1 (stereo not given), CN1CCN2c3ccccc3Cc3ccccc3[C@@H]2C1, Cn1cc(-c2nc3cnc(N4CCNCC4)nc3n(CCc3ccccc3)c2=O)c2ccccc21, CN(C)/C=C1/Nc2ccccc2C1=O, CN1CCN(S(=O)(=O)c2ccc(NC(=O)C3CCCO3)cc2)CC1 (stereo not given), Cc1cc(N2CCCC2)n2nc(C)c(-c3ccccc3)c2n1, CCCC(=O)N1c2ccc(-c3csc(N)n3)cc2CC1C (stereo not given), CCc1ccccc1N(CC(=O)N1CCN(c2ccccc2F)CC1)S(C)(=O)=O, CCOCC(=O)Nc1cc(OC)c(Cl)cc1OC, O=C(O)C1CCCCC1C(=O)Nc1ccc(Cl)cc1 (stereo not given), COCCn1c(=O)c(-c2cc(F)cc(F)c2)nc2cnc(N3CCNCC3)nc21, Cc1cnc(NC(=O)CSc2nnc(-c3ccc(Cl)cc3Cl)n2N)s1, CC(C)C(C(=O)NC1CCCCC1)N(CC1CCCO1)C(=O)CNS(=O)(=O)c1ccc(F)cc1 (stereo not given), CCCCCC(=O)Nc1ccc2oc(-c3ccncc3)nc2c1, CN1CCc2c(sc3c2c(NCc2ccco2)nc2nnnn23)C1, COc1ccc(-c2ccnc(SCC(=O)N3CCOCC3)n2)cc1, CN(C)c1cc(N)c2ccccc2n1 (tested in a mixture with another compound), COc1ccc(C(C)=O)cc1COC(=O)Cn1cnc2ccccc2c1=O, O=C(O)CS(=O)c1ccc2c3c(cccc13)C(=O)c1ccccc1-2 (stereo not given), Cc1nc2cnc(N3CCN(C)CC3)nc2n(CCC#N)c1=O, c1ccc2c(Nc3ccncc3)nc(-c3ccc4c(c3)OCO4)nc2c1, CCc1c(C)sc(NC(=O)c2ccc(Br)o2)c1C(=O)OC, COc1c(F)c(F)c(-c2csc(N)n2)c(F)c1F, O=C(CN(c1ccc2c(c1)OCCO2)S(=O)(=O)c1ccccc1)Nc1ccc2c(c1)OCO2, CC(CCc1ccccc1)NC(=O)c1ccc(Br)o1 (stereo not given), c1ccc(-c2oc3ncnc(N4CCOCC4)c3c2-c2ccccc2)cc1, CC(C)C1N=C2c3ccccc3N=C(SCC(=O)c3ccc(O)c(O)c3)N2C1=O (stereo not given), COC(=O)CN(c1nc(C)c(Cl)c(OC)n1)S(=O)(=O)c1ccc(C)cc1, COc1ccc(-c2nc3cnc(Oc4ccccc4)nc3n(Cc3cccs3)c2=O)cc1, CCC[C@H]1C(=O)N2C(N(C)C)=Nc3ccc(C)cc3N2C1=O, O=c1[nH][nH]c(=O)c2cc(N3CCCC3)ccc12, Cc1nc2cnc(N3CCNCC3)nc2n(Cc2ccc(F)cc2)c1=O, O=C(OCC(O)C(O)COC(=O)c1ccccc1)c1ccccc1 (stereo not given), COc1cccc(-c2cc(NCCc3c[nH]c4ccc(OC)cc34)ncn2)c1, COc1ccc(NS(=O)(=O)c2ccc(NC(=O)C(C)(C(F)(F)F)C(F)(F)F)cc2)nn1, Cc1nc2nc(COc3ccccc3)[nH]n2c(=O)c1C, CCOc1ccccc1/C=c1\sc2nc(-c3ccco3)nn2c1=O, O=S(=O)(c1ccccc1)N1CCC2(CC1)CN(Cc1nccs1)C2, O=c1c(CCc2ccccc2)nc2cnc(N3CCNCC3)nc2n1Cc1cccs1, COc1ccc(N2CCN(Cc3cc(=O)oc4ccc5ccccc5c34)CC2)cc1, CSc1ccc(-c2c(C#N)c(N)nc3c2c(C)nn3-c2ccccc2)cc1, CO[C@@H]1/C=C\O[C@]2(C)Oc3c(C)c(O)c4c(O)c(c(CN(C)C)c(O)c4c3C2=O)NC(=O)/C(C)=C\C=C[C@@H](C)[C@@H](O)[C@H](C)[C@@H](O)[C@H](C)[C@H](OC(C)=O)[C@@H]1C, COc1ccc(N2CCN(C(=O)CSc3nnc4ncccn34)CC2)cc1, COc1ncc2nc(-c3ccc(Cl)cc3)c(=O)n(C)c2n1, COCCn1c(=O)c(-c2ccccc2)nc2cnc(N3CCOCC3)nc21, COCCNC(=S)c1ccc(OC)cc1, Cn1c(=O)c(CCc2ccccc2)nc2cnc(Nc3ccccc3)nc21, Cc1nc2cnc(N3CCN(C)CC3)nc2n(C[C@H]2CCCO2)c1=O, COc1ccccc1CNc1ncnc2ccc(-c3ccc4c(c3)OCO4)cc12, Cc1nn(-c2ccccc2)c2sc(C(=O)N(Cc3ccco3)C(C)C(=O)NC(C)(C)C)cc12 (stereo not given)

Max dye-equivalent concentration, active:
CN(c1ccccc1)c1ccc(/C=c2\s/c(=C(/C#N)C(=O)C(C)(C)C)n(Cc3ccco3)c2=O)cc1 54 nM
